Screening data (PubChem BioAssay)
The list is not random: actives were taken first. Their share in the collection is about 19%.
IL-1B inflam inh: inflammasome signaling inhibition, IL-1 beta readout | activity change, % at 57.5 µM | THP-1 LPS/ATP IL-1B secretion, AlphaLISA, 16 h; stronger effect = lower value | 4.7% of 360,000 active | AID 743279; in the data active means activity change below about -50%; inconclusive means mostly about -30% to -49%
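THP-1 cells pretreated 1 hr with compounds (up to 57.5 uM final), then stimulated with LPS (250 ng/mL final) plus ATP (1.25 mM final); secreted IL-1B measured by AlphaLISA after 16 hr, decreased signal indicating inhibition.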
TDP1 block: inhibitors of human tyrosyl-DNA phosphodiesterase TDP1; recombinant TDP1, AlphaScreen DNA substrate cleavage; Potency, µM (top dose mostly 130 µM), inactives show at the highest dose activity change, negative = inhibition, most hits filed as inhibitors; 0.28% of 350,000 active; further: potency means the concentration at half of the fitted maximal effect; nearly all actives have a fitted effect of over 40% in size
Target sequence (Q9NUW8 whole entry, looked up): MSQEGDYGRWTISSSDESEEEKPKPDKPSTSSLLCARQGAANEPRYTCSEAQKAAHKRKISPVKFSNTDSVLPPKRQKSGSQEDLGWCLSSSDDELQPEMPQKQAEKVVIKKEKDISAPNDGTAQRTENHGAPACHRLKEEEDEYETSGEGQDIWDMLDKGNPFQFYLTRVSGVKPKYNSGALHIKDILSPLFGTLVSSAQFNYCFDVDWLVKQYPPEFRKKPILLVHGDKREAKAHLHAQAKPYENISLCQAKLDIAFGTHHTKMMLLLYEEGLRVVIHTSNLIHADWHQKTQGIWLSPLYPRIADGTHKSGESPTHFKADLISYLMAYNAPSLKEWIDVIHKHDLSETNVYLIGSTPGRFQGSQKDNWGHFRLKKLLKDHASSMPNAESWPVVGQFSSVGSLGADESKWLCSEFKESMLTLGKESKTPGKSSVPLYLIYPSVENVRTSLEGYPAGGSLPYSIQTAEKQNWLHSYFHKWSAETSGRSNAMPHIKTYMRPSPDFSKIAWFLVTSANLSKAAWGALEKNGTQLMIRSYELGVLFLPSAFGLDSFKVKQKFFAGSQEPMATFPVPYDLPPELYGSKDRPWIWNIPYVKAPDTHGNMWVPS
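Steps: enzyme plus compound, 15 min RT; add biotin/phosphotyrosine-FITC oligonucleotide (15 nM final), react 5 min; add donor/acceptor beads (10 ug/ml final), 10 min; read AlphaScreen. Tdp1 at 1 nM final.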
DT40 TDP1 no CPT: qHTS for Inhibitors of human tyrosyl-DNA phosphodiesterase 1 (TDP1): qHTS in cells in absence of CPT; Potency, µM (titrated, usually from 46.2 µM), for inactives: at the highest dose activity change, negative = growth inhibition, most hits filed as inhibitors; AID 686978, 2013; 15% of 420,000 active; DT40 Tdp1-/- hTDP1 cells, no CPT, ATP luminescence, 48 h; further: potency means the concentration at half of the fitted maximal effect; nearly all actives have a fitted effect of over 55% in size
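DT40 Tdp1-/-;hTDP1 cells, no CPT (DMSO vehicle only), 400 cells/well; compounds pin-transferred; ≥48 hr, 37 °C; CellTiter-Glo 30 min RT dark, luminescence read.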
Giardia kill: kills Giardia lamblia | activity change, % at 7.66 µM, hits read low | 0.15% of 340,000 active | Giardia lamblia trophozoite viability; in the data active means activity change below about -80%; inconclusive means between about -30% and that limit;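 further: parasites exposed to compound for two days anaerobically before the ATP read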
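Viability, read as ATP luminescence: trophozoites at 100 cells/well, compound added, 48 hrs anaerobic at 37 deg C, then 15-30 min room-temperature development before reading.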
DT40 TDP1 CPT: growth inhibition of DT40 Tdp1-/-;hTDP1 cells with camptothecin (screen for TDP1 inhibitors); 12% of 420,000 active; chicken DT40 Tdp1-/-;hTDP1 cells + 20 nM CPT, ATP luminescence, 48 h; Potency, µM (highest dose often 46.2 µM), inactives show at the top dose activity change, negative = growth inhibition, most hits filed as inhibitors; further: potency means the concentration at half of the fitted maximal effect; nearly all actives have a fitted effect of over 55% in size
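Chicken DT40 Tdp1-/- cells stably complemented with human TDP1 were seeded at 400 cells/well in medium containing 20 nM camptothecin, exposed to pin-transferred compounds, and grown at 37 °C for at least 48 hr. Viability was read as ATP luminescence.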
ELG1 DNA repair: ELG1-dependent DNA repair inhibition; HEK293T ELG1-luciferase reporter, luminescence, 16 h; DNA damage induced by 5-fluorouridine; Potency, µM (highest dose often 46.1 µM), for the others: top-dose activity change, negative = inhibition, usual class: inhibitors; AID 504467; 2.3% of 330,000 active; further: potency means the concentration at half of the fitted maximal effect; nearly all actives have a fitted effect of over 55% in size
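Step one: seed 2,000 cells per well. Step two: pin-transfer compound or DMSO alongside 5-fluorouridine. Step three: incubate 16 hr, 37 °C, 5% CO2. Step four: add ONE-Glo, wait 30 min, read luminescence.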
Active calls of the source: *; ? = inconclusive; · = not tested or not shown; [ ] = remark or other dose. Unless noted, the call rests on the fitted dose curve; in most records, active means well fitted curve in the direction sought with a large enough effect; inconclusive means small, poorly fitted or top-dose-only effect, or another doubt; inactive means no such curve, though single readings can be large; an effect the other way counts as inactive or inconclusive. On the % scale 0 is the no-effect control and ±100 the full control effect.

SMILES	IL-1B inflam inh	TDP1 block	DT40 TDP1 no CPT	Giardia kill	DT40 TDP1 CPT	ELG1 DNA repair
O=C1C=C(NCc2ccc(Cl)cc2)CC(c2ccco2)C1 (stereo not drawn)	-2	-8%	?	16	23µM*	?
COCc1cc(C)nc(OCC(=O)N/N=C/c2cc(C)n(-c3c(C)cccc3C)c2C)c1C#N	25	10%	?	4	-9%	-1%
COCC(=O)Nc1cc(C(=O)N2CC3CCCC2C3)c2c(c1)nc(-c1ccncc1)n2C (stereo not drawn)	·	·	-7%	·	6%[9.04 µM]	·
CN1CCN(CCCNC(=O)c2ccc(/C=C3/Sc4ccccc4N(Cc4cccc(Cl)c4)C3=O)cc2)CC1	-4	5%	?	-13	?	?
CCCCN(CCCNC(=O)c1cc(Nc2ccc(OC)c(OC)c2)nc2ccccc12)c1ccccc1	·	7%	13µM*	·	15µM*	·
COc1ccc(N(CC(=O)N2CCOCC2)S(C)(=O)=O)cc1	-19	·	5%	-3	6%	-1%
CCOc1cc2c3c(c1)C(C)CC(C)(C)N3C(=O)C2=O (stereo not drawn)	-15	0%	18µM*	-4	?	-6%
Cc1nc2ccc(NC(=O)N(C)c3ccccc3)cc2s1	20	-1%	-23%	10	0%	?
Cc1ccccc1NC(=O)CSC1=Nc2ccccc2C2=NC(Cc3ccccc3)C(=O)N12 (stereo not drawn)	·	6%	?	·	?	·
COC(=O)C1CCCCN1Cc1ccc2c(c1)CN(C1CCSCC1)CCO2 (stereo not drawn)	·	·	-26%	·	-4%[9.04 µM]	·
Cc1nc(S/C(C(=O)O)=C2/C(=O)Nc3ccccc32)n[nH]1	0	6%	?	3	-29%	15%
Cc1cccc(N2CCN(C(=O)CCNC(=O)Cn3ccc4ccccc4c3=O)CC2)c1C	13	6%	15µM*	14	?	?
O=c1[nH]c(SCCOc2cccc3ccccc23)nc2ccccc12	20	-3%	7.3µM*	-26	?	-7%
Cc1cc(S(=O)(=O)C(CNC(=O)c2ccc(F)c(F)c2)c2cccs2)ccc1F (stereo not drawn)	·	4%	-3%	·	3%	·
C=CCC[C@@H](Cc1ccc(F)cc1)C(=O)OC[C@H](C)NC(=O)[C@@H](CC=C)CC(=O)N(CCO)Cc1ccccc1	?	-7%	21µM*	-22	?	?
O=C(Nc1ncccc1O)c1ccc2c(c1)OCO2	27	0%	16µM*	-4	?	?
CCOc1ccc(N2C(=O)c3n[nH]c(-c4cccs4)c3C2c2cccc(F)c2)cc1 (stereo not drawn)	·	7%	?	·	?	·
CCCCCCNC(=O)O[C@H]1Cn2c(=O)ccc(=O)n2[C@@H]2CN(S(=O)(=O)c3ccc(C)cc3)C[C@]12O	-106*	·	3.7µM*	·	4.6µM*	·
Cc1sc(NC(=O)c2sc3nc4c(C)cccc4cc3c2N)c(C#N)c1C	3	3%	15µM*	26	?	?
CCn1cc(C(=O)OCC(=O)c2cc(C)n(-c3ccc(OC(F)F)cc3)c2C)c(=O)c2ccc(C)nc21	-11	2%	13µM*	-2	?	?
CN1CCC(N(C)C(=O)CCc2nc3ccccc3n2-c2ccccc2)CC1	-17	1%	-16%	-1	-6%	2%
CCCNS(=O)(=O)c1cc(-c2nn3c(C)nnc3c3ccccc23)ccc1C	·	10%	18µM*	·	?	·
CC(C)c1ccc(/C=N/NC(=O)c2cccc(Cl)c2)cc1	-15	5%	5.8µM*	3	10µM*	?
COCCCNC(=O)c1cnc2sc(N3CCCCCC3)nn2c1=O	·	3%	-10%	·	-9%	·
COc1ccc(Nc2c(-c3cccc(OC)c3)nc3nc(C)cc(C)n23)cc1	16	·	21µM*	·	?	·
Cc1cc(NC(=O)CS(=O)(=O)c2cn(Cc3cccc(Cl)c3)c3ccccc23)no1	-25	·	21µM*	·	26µM*	·
CCOC(=O)Cc1csc(NC(=O)CSc2nc(=O)[nH]c3c2CCCC3)n1	-4	1%	?	-5	5%	-7%
COc1ccc(/C=C2/Sc3ccc(C(=O)NCCCN4CCOCC4)cc3NC2=O)cc1OC	43	4%	2.6µM*	-7	4.6µM*	16%
CN(C)c1ccc(CNC(=O)CN2CCSc3ccc(S(=O)(=O)N(C)C)cc32)cc1	·	8%	·	·	·	·
